Data as given in ChEMBL document CHEMBL4888484, “Replenishing the malaria drug discovery pipeline: Screening and hit evaluation of the MMV Hit Generation Library 1 (HGL1) against asexual blood stage Plasmodium falciparum ,using a nano luciferase reporter read-out” (2022).
The whole screen tested about 4,800 compounds, of which about 420 (8.8%) showed an effect of 50% or more. Many of the other results were omitted from the sample, so strong results are more common in it than they were.

The compounds below were run on Plasmodium falciparum (assay: Confirmatory screen in NF54 nanoGlo assay, in single point, at 2uM, 72h). Details: timepoint 72 hour.
Format: functional, Erythrocyte

SMILES	% Inhibition [%]
Cc1ccc2nc(-c3cccc(NC(=O)c4ccc5c(c4)OCO5)c3)oc2c1	-12
CCOc1cc(N2CCOCC2)c(OCC)cc1NC(=O)c1ccc(C)c(NC(=O)c2ccco2)c1	22
CCN(CC)CC(O)COc1c(Br)cc(C(C)(C)c2cc(Br)c(OCC(O)CN(CC)CC)c(Br)c2)cc1Br (stereo not given)	99
COc1ccc(N2CCN(C(=O)c3ccc(F)cc3)[C@@H](C)C2=O)cc1	5
Cc1cc(C(=O)Nc2cc(C)nn2C)nc(N(C)C)n1	-1
CC(C)(C)OC(=O)N1CCC[C@H]1C(=O)n1ccnc1	-2
Fc1ccc(Nc2nc3c(s2)CCCC3)cc1	-17
Cn1ccc(CN2CCN(c3ccccc3)CC2)n1	1
CC1(C)CCC(Nc2ccc(C(N)=O)nn2)CC1	70
CC(=O)c1ccc(NC(=O)Cn2c(-c3ccccc3)nc(C)cc2=O)cc1	4
N[C@H]1C[C@H](c2cc(NCCCc3cccnc3)nc(C3CC3)n2)C1	75
Cc1nn(C)cc1[C@@H]1CC(=O)Nc2c1cnn2C(C)(C)C	-14
COc1cccc(Cn2c(=O)c3sccc3n(CC(=O)Nc3ccc4c(c3)OCO4)c2=O)c1	10
Cn1cc(C(C(=O)O[C@@H]2C[C@@H]3CC[C@@]2(C)C3(C)C)c2cn(C)c3ccccc23)c2ccccc21	0
COc1cc(NC(=O)N2CC(c3noc(-c4ccccc4)n3)C2)cc(OC)c1OC	2
COc1cc([C@H](CC(=O)NC2CCN(Cc3ccccc3)CC2)N2Cc3ccccc3C2=O)cc(OC)c1OC	33
CC#CCCC(=O)Nc1ccc(OC)cc1	-5
COc1ccc(-c2cc(C(=O)N[C@H]3CCN(c4ccc(=O)n(C)n4)C3)c(C)n2C)cc1	62
COc1ccc(CNC(=O)c2ccc(Cl)c(-n3c(C)nc4cccnc43)c2)c(OC)c1	2
COc1ccccc1CNC(=O)c1nnn(-c2ccc3noc(-c4ccc(Cl)cc4)c3c2)c1C	-1
CN(C)Cc1ccc(O)c(CCc2ccccc2)n1	29
Cc1ccc(S(=O)(=O)c2c(NS(=O)(=O)c3ccc(F)cc3)n(CCc3ccccc3)c3nc4ccccc4nc23)cc1	100
CC(NC(=O)N[C@@H]1C=C[C@H](CO)C1)c1ccncc1F (stereo not given in full)	2
Cc1cc(NC(=O)Cn2c(=O)n(CCc3ccccc3)c(=O)c3ccccc32)no1	4
Cc1ccnc2nc(C(=O)N(C)c3ccc(Cl)cn3)nn12	16

SMILES	% Inhibition [%]
CC1CCCC(C)N1C(=O)CN(C)c1cccc2cccnc12 (stereo not given)	-7
Clc1ccc(COc2ccc(Cl)cc2CNCCCn2ccnc2)c(Cl)c1	95
Cc1onc(N)c1S(=O)(=O)Nc1ccncc1	-7
COc1ccc([C@H](CNC(=O)c2ccccc2)N2CCC(c3ccccc3)=N2)cc1	-3
NCc1cccc(C(=O)N2CCc3cc4ccc3[C@@H]2c2cccc(c2)OCCCNC(=O)c2cc(ccc2O)O4)c1	93
CC(C)(C)OC(=O)N1CCCC(C(O)C(F)(F)F)C1 (stereo not given)	6
COc1ccc(-c2cn(-c3ccc(OC)cc3)c(N)c2C#N)cc1	-7
Cc1ccc(Cn2ccn3nc(-c4ccc5c(c4)OCO5)cc3c2=O)cc1C	-9
Oc1nc(-c2cccc(C(F)(F)F)c2)sc1-c1ccccc1	0
N[C@@H](CO)c1cccc(Br)c1	7
Cc1cc(C)c(NC(=O)OCc2cccc3cccnc23)c(C)c1	83
CCn1cc(-c2cc(C(F)(F)F)nc(N3CCCC3)n2)cn1	4
O=C(COc1ccc(Cl)cc1)n1c2ccccc2c2ccccc21	-3
Cc1ncc(C(=O)Nc2cc3c(=O)[nH]cnc3cc2F)c(C2CC2)n1	3
c1cc(-c2cn3c(COc4ccc5c(c4)OCO5)nnc3s2)ccn1	3
Cc1ccc(-c2nc3c(c(=O)n2CC(=O)NC[C@H]2CCCO2)CCN(Cc2ccccc2)C3)cc1	-9
N=C(Cc1ccccc1)NOC(=O)c1cccc2ccccc12	-11
CN(C(=O)c1ccccc1Br)C(C)(C)C	-10
CNc1nc(NCc2ccccc2)nc2ccccc12	78
O=C(c1ccc2c(c1)OCCCO2)N1CCCCC1	-3
CC1(C)C(NCC(O)COc2ccc(F)c(F)c2)[C@@H]2CCC[C@@H]21 (stereo not given in full)	72
Cc1ccc(Cl)c(OCn2ccc(C(=O)Nc3ccc(Br)cn3)n2)c1	-16
Cc1cc2c(OC[C@@H](O)CN3CCOCC3)cccc2[nH]1	-13
Cc1cc(NC(=O)c2cccc(S(=O)(=O)NC3CC3)c2)no1	-8
CC(C)(C)OC(=O)N1C[C@@H](O)CC1=O	-11

SMILES	% Inhibition [%]
Cc1ccc(/N=C(\N)C(Cl)(Cl)Cl)c(C)c1	-2
CCn1c(C)c(C)c2cc(C(=O)Nc3cccc(S(=O)(=O)N4CCOCC4)c3)ccc21	0
O=C(Nc1ncc(CCO)s1)[C@@H]1CCCN1C(=O)Cc1cccs1	0
CCOc1ccccc1C(=O)Nc1c(-n2cnnc2)nn(C)c1C	2
CN(C(=O)C1C(C(=O)O)C1(C)C)c1ccccc1OC(F)F (stereo not given)	-2
CN(Cc1nnc[nH]1)C(=O)C1(C)CCC1	-11
O=C1NC(=O)C2(CCN(C(=O)C3CC4CCC3C4)CC2)N1 (stereo not given)	-7
CS(=O)(=O)Nc1nc2c(s1)CN(C(=O)c1ccc3c(c1)CCC=C3)CC2	0
Cc1noc([C@H](C)S(=O)(=O)Cc2cc(C)on2)n1	0
Cn1cccc1C(=O)N1CCCN(S(C)(=O)=O)[C@H]2CCC[C@H]2C(=O)NCC1	0
Cc1c(C(=O)NC2CC2)cc(-c2ccccc2)n1C	-3
CN(C)CCCNCc1ccc(Cl)cc1Cl	-3
Cc1cccc(NC(=O)NCCn2nnc3cc(S(=O)(=O)N4CCCC4)ccc32)c1C	-1
Cc1ccc(OCCNc2cc([C@H]3C[C@H](N)C3)nc(C3CC3)n2)cc1C	31
Nc1noc2cc(C(F)(F)F)cnc12	4
Cc1nc(C(=O)Nc2[nH]c(=O)ncc2F)c(-c2ccccc2)o1	85
Cn1cc(C(=O)N2N=CC[C@]2(O)C(F)(F)F)cn1	1
CC(=O)c1cccc(NC(=O)Cn2c(=O)n(CCc3ccccc3)c(=O)c3ccccc32)c1	7
COc1ccc2oc(-c3ccc(CNC(=O)c4ccc(C)cc4)cc3)nc2c1	-3
CC[C@@H](CO)NCc1cccc(OC)c1OCC(=O)NC(C)(C)C	-8
C[C@](O)(CCc1ccccc1)C(=O)NCCc1ncc[nH]1	3
O=C(CCn1nc(-c2ccc3c(c2)OCO3)ccc1=O)NC1CCCCC1	-10
Cc1nccc(NC(=O)C2CCC(F)(F)CC2)c1Cl	-4
O=c1cc(N2CCN(C3CCCC3)CC2)cnn1Cc1ccccc1	-13
Cc1ccc(-c2cn3c4ccccc4nc3n2CCN2CCN(C)CC2)cc1	2

SMILES	% Inhibition [%]
Cc1ccc(S(=O)(=O)N2CCN(C(=O)c3cc(C4CC4)nc4c3c(C)nn4C(C)C)CC2)cc1	-1
COc1cccc(-c2cc(C(=O)Nc3cc(Cl)ccc3C)c3c(C)nn(C)c3n2)c1	-15
CN1C2(c3ccccc3)C3C(=O)N(c4ccccc4)C(=O)C3C1(c1ccccc1)C1C(=O)N(c3ccccc3)C(=O)C12 (stereo not given)	2
COc1ccc(CCNc2oc(-c3cccnc3)nc2C#N)cc1OC	31
Cc1nc2ccccc2n1C(=O)c1sc2ccccc2c1Cl	-1
COc1cc(CNC2CCCCC2)cc(Br)c1OCc1ccccc1Cl	5
Oc1ccc(-c2ncc3n2CCCC3)cc1	4
COCCN(CC1CN(Cc2ccccc2OC)CC1c1ccccc1OC)C(=O)COC (stereo not given)	-2
COc1ccc(C)c2sc(N(CCCn3ccnc3)C(=O)Cc3ccc(F)cc3)nc12	79
COc1nc(-c2cccc(C(=O)N3C[C@@H]4CC[C@H](C3)C(=O)N4)c2)ncc1F	67
CNc1nc(C)cc(C(=O)Nc2ccc(Cl)cc2NC(C)=O)n1	2
CC(C)c1nc(C(=O)Nc2ccccc2CN2CCNC2=O)cs1	3
c1ccc(-c2c[nH]c([C@H]3CCCN(c4ncnc5[nH]ncc45)C3)n2)cc1	-4
COc1cc(NC(=O)c2ccccc2Cl)cc(S(=O)(=O)c2ccc(Cl)cc2)c1	-15
CCOc1cc(-c2cc(-c3ccccc3O)nc3ccc4ccccc4c23)cc(Br)c1O	91
CN1CCN(CCc2nc(-c3ccc4cc[nH]c4c3)no2)CC1	-4
Cc1ccc(Cl)c2ccc(NC(=O)CCNC(N)=O)nc12	0
CNC(=O)Cc1c(Cl)cccc1Cl	1
N#Cc1ccc(NCCc2ccc(O)cc2)cn1	-9
Cc1ccc(Cn2cnc(NC(=O)CCn3c(=O)cc(C(F)F)c4cn(C)nc43)n2)cc1	-8
COC(=O)C1(CNC(=O)C2CCC2)CCCCC1	1
O=C(NCCc1c(Cl)cccc1Cl)[C@@H]1CCCc2[nH]cnc21	-2
CC[N+](CC)(CC(=O)OC1CC2CCC1(C)C2(C)C)CC(=O)OC1CC2CCC1(C)C2(C)C (stereo not given)	83
Cc1ccc(C2=NC3(CCCC3)NC2=O)cc1	3
COc1ccc(-n2nc(C)c3c2NC(=O)C[C@@H]3c2ccc3c(c2)OCO3)cc1	-5
